Assay results from PubChem BioAssay (EPA / NIEHS).
Records with an inconclusive call do not appear. Calls of active or inactive are those of the source. The calls were made as follows: active = hit-call score of the fitted dose curve at least 0.9, where 1 is the maximum; inconclusive = response in the unintended direction; inactive = score below 0.9.

Assay: CLD_ACTIN_6hr: CellzDirect (CLD) Gene Expression Assay for Baseline Control (Actin) at 6 hours (AID 2283676);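 also: active means increased actin mRNA relative to DMSO vehicle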
Procedure: CLD_6hr is a cell-based, multiplexed-readout assay that uses hepatocyte, a human liver primary cell, with measurements taken at 6 hours after chemical dosing in a 96-well plate.CLD_ACTIN_6hr is one of 16 assay component(s) measured or calculated from the CLD_6hr assay. It is designed to make measurements of mRNA induction, a form of inducible reporter, as detected with chemiluminescence signals by Quantitative Nuclease Protection Assay (qNPA) technology.Data from the assay component CLD_ACTIN_6hr was analyzed at the endpoint, CLD_ACTIN_6hr, in the positive analysis fitting direction relative to DMSO as the negative control and baseline of activity. Using a type of inducible reporter, gain-of-signal activity can be used to understand changes in the reporter gene as they relate to the gene ACTA1. Furthermore, this assay endpoint can be referred to as a secondary readout, because this assay has produced multiple assay endpoints where this one serves a background control function. To generalize the intended target to other relatable targets, this assay endpoint is annotated to the background measurement intended target family, where subfamily is baseline control.
Human hepatocyte cultures were treated daily for two consecutive days with fresh dosing solutions containing appropriate concentrations of the 320 ToxCast chemicals (chemical identities were blinded to CellzDirect and other ToxCast collaborators), vehicle control (0.2% DMSO), and positive control inducers as summarized in Table 1. Due to the large number of treatment groups and chemicals examined, the ToxCast chemicals were divided into two groups (spanning two independent cultures of hepatocytes from separate donor preparations (Hu778: ToxCast plates 1 and 2; Hu776: ToxCast plates 3 and 4). Each preparation of human hepatocyte cultures was treated with respective vehicle control, medium only control, set of six positive controls/reference chemicals for the five hepatic receptor pathways, and a subset of eight of the ToxCast chemicals (indoxacarb, pyrithiobac-sodium, norflurazon, cyhalofop-butyl, methomyl, thiram, acetochlor, and propiconazole). These replicate data, coupled with internal replicates designed within the blinded ToxCast chemical library, provided additional data to evaluate interindividual differences between hepatocyte preparations and their potential impact on chemical profiles.Cell morphology and integrity were evaluated using phase-contrast microscopy as an indicator of hepatocyte cell health (Tyson & Green, 1987). Cultures for each treatment group (i.e., media, vehicle [0.2% DMSO], positive control inducers [multiple concentrations], and the ToxCast chemicals [multiple concentrations]) were observed and cell morphology was assessed relative to vehicle control cultures at each harvest time point (0, 6, 24, or 48 h). […] Images were evaluated at the conclusion of the study to assess changes in cell integrity and account for the effects of chemical exposure on uncharacteristic changes in concentration-dependent gene expression profiles. The results from these determinations of apparent cytotoxicity were annotated (yes/no) alongside the corresponding qNPA data for reference.At the conclusion of each treatment period, hepatocyte cultures (96-well) were washed with 1 volume of HBSS, lysed by addition of 25 ul ArrayPlate lysis buffer (HTG, Tucson, AZ), and 70 ul/well of Denaturation Oil, denatured by incubation at 95C for 10 min, and frozen at approximately -70C until analysis by nuclease protection assay (qNPA) (Roberts et al., 2007). For qNPA analysis, cell lysates were thawed at 50C for approximately 30 min, qNPA probes were added, and samples were incubated at 95C for 10 min to begin the detection process by denaturing the target RNA, dissociating the duplexes and secondary structure hybridization. At the conclusion of the hybridization period, S1 nuclease reagent was added to each sample to digest all nonprotected nucleotides at 50C for 60-90 min. […]

Compound | outcome
O=C(Nc1ccccc1)Nc1cnns1 | inactive
CC(C)OC(=O)Nc1cccc(Cl)c1 | inactive
CCOCN(C(=O)CCl)c1c(C)cccc1CC | inactive
O=C(O)C(F)(F)C(F)(F)C(F)(F)C(F)(F)C(F)(F)C(F)(F)C(F)(F)F | inactive
CCOC1Oc2ccc(OS(C)(=O)=O)cc2C1(C)C (stereo not given) | inactive
COc1cc(OC)nc(NC(=O)NS(=O)(=O)c2cc(NC=O)ccc2C(=O)N(C)C)n1 | inactive
COC(=O)c1ccccc1S(=O)(=O)NC(=O)Nc1nc(C)nc(OC)n1 | inactive
Oc1ccc(Cl)cc1Cc1ccccc1 | inactive
CC(C)(C)C(O)C(Oc1ccc(Cl)cc1)n1cncn1 (stereo not given) | inactive
[2H]C1([2H])[n+]2ccccc2-c2cccc[n+]2C1([2H])[2H] | inactive
O=C(O)COc1ccc(Cl)cc1Cl | inactive
COC(=O)c1ccccc1CS(=O)(=O)NC(=O)Nc1nc(OC)cc(OC)n1 | inactive
CC1(c2ccc(Oc3ccccc3)cc2)OC(=O)N(Nc2ccccc2)C1=O (stereo not given) | inactive
CCN(CC)C(=O)SCc1ccc(Cl)cc1 | inactive
O=S(=O)(O)C(F)(F)C(F)(F)C(F)(F)C(F)(F)C(F)(F)C(F)(F)C(F)(F)C(F)(F)F | inactive
CCCN(CCOc1c(Cl)cc(Cl)cc1Cl)C(=O)n1ccnc1 | inactive
COP(=O)(OC)OC=C(Cl)Cl | inactive
O=C(O)CCCOc1ccc(Cl)cc1Cl | inactive

Compound | outcome
O=S1OCC2C(CO1)C1(Cl)C(Cl)=C(Cl)C2(Cl)C1(Cl)Cl (stereo not given) | inactive
O=C(NC(=O)c1c(F)cccc1F)Nc1ccc(OC(F)(F)C(F)OC(F)(F)F)c(Cl)c1 (stereo not given) | inactive
CNC(=O)CSP(=S)(OC)OC | inactive
CNC(=O)Oc1cccc(N=CN(C)C)c1 | inactive
CC(C)(C)C(O)/C(=C\c1ccc(Cl)cc1Cl)n1cncn1 (stereo not given) | inactive
OCCOc1ccccc1 | inactive
CC[C@H](C)[C@H]1O[C@]2(C=C[C@@H]1C)C[C@@H]1C[C@@H](C/C=C(\C)[C@@H](O[C@H]3C[C@H](OC)[C@@H](O[C@H]4C[C@H](OC)[C@@H](O)[C@H](C)O4)[C@H](C)O3)[C@@H](C)/C=C/C=C3\CO[C@@H]4[C@H](O)C(C)=C[C@@H](C(=O)O1)[C@]34O)O2 (tested in a mixture with another compound) | inactive
N#CN | inactive
ClC1C(Cl)C(Cl)C(Cl)C(Cl)C1Cl (stereo not given) | inactive
CNC(=O)Oc1ccccc1OC(C)C | inactive
Clc1ccccc1-c1nnc(-c2ccccc2Cl)nn1 | inactive
CCCN(CCC)c1c([N+](=O)[O-])cc(C(F)(F)F)cc1[N+](=O)[O-] | inactive
C[C@H]1[C@H](c2ccc(Cl)cc2)SC(=O)N1C(=O)NC1CCCCC1 | inactive
CCC(C)(NC(=O)c1cc(Cl)c(C)c(Cl)c1)C(=O)CCl (stereo not given) | inactive
C#CCN1C(=O)COc2cc(F)c(N3C(=O)C4=C(CCCC4)C3=O)cc21 | inactive
Cc1cc(C)nc(NC(=O)NS(=O)(=O)c2ccccc2C(=O)OC2COC2)n1 | inactive
CCC(C)(C)C(=O)OC1=C(c2ccc(Cl)cc2Cl)C(=O)OC12CCCCC2 | inactive
